The text below walks through data of PubChem BioAssay (NCATS).

Results filed as inconclusive are left out. Values without a mark were called inactive. Calls of active or inactive are those of the source. Unless noted, calls come from the whole dose curve; as a rule, active = well fitted curve in the direction sought with a large enough effect; inconclusive = small, poorly fitted or top-dose-only effect, or another doubt; inactive = no such curve, though single readings can be large; an effect the other way counts as inactive or inconclusive.

Experiment [1] in a line: P-glycoprotein substrates identified in KB-8-5-11 adenocarcinoma cell line, qHTS therapeutic library screen (AID 1346987). Note: nearly all actives have a fitted effect of over 65% in size. Note: potency is the fitted concentration of half-maximal effect. In short, it runs like this:
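Compounds are pinned in dose-response onto KB-8-5-11 cells (500 cells/well, colchicine-free medium) and left 72 h at 37 degree C. CellTiter-Glo luminescence then yields AC50 values.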
(Quantitative high-throughput screening tests each substance at several concentrations.)

Experiment [2] concerns Zika virus NS2B-NS3 protease (unlinked complex). Kind of experiment: Primary screen GU Rhodamine qHTS for Zika virus inhibitors: Unlinked NS2B-NS3 protease assay (AID 1347159). Note: % is set by controls: 0 for no effect and ±100 for the full control effect; nearly all actives have a fitted effect of over 60% in size. The essentials: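 Buffer 10 mM Tris-HCl pH 8.0, 0.01% Tween 20. Unlinked protease 25 nM; compound preincubation 15 min, RT, protected from light. Substrate Rhod110, 1.5 microM; ~15% conversion in 15 min.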

In experiment [3] the target is Cytochrome P450 2D6 (Homo sapiens) (UniProt P10635). The experiment can be described thus: Cytochrome P450 family 2 subfamily D member 6 (CYP2D6) small molecule antagonists: luciferase biochemical (cell-free) qHTS assay (AID 1645840; active = well fitted curve in the direction sought with a large enough effect in the repeat runs; an effect the other way counts as inactive or inconclusive; note: % is set by controls: 0 for no effect and ±100 for the full control effect; nearly all actives have a fitted effect of over 55% in size). The essentials: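 P450-Glo CYP2D6 system: proluciferin substrate converted by enzyme to luciferin, read by luminescence proportional to activity. Enzyme-substrate mix with compound 10 min at room temperature, then NADPH regeneration 1 h before detection reagent.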

Experiment [4] in a line: Primary qHTS for inhibitors of nuclear receptor binding SET domain protein 2 (NSD2) in an RCH-ACV wild type WT cells (2C) (AID 1645877). Note: nearly all actives have a fitted effect of over 70% in size. Note: potency is the fitted concentration of half-maximal effect.
Experiment [5] is described as follows: Primary fluorescence-based thiol-reactive (MSTI) qHTS assay for identification of artifact compounds. (AID 1845221).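 Note: thiol-reactive compounds lower the probe fluorescence signal; nearly all actives have a fitted effect of over 65% in size.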 In short, it runs like this:
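A multi-concentration qHTS design tested compounds against 4 uM MSTI, pH 7.4 phosphate-buffered saline. Plates were protected from light for 1 h at room temperature before imaging fluorescence.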

Experiment [6] is described as follows: Primary redox qHTS assay for identification of artifact compounds. (AID 1845223).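 Note: 0% = DMSO and 100% = reference compound.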 The essentials:
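Redox-cycling detection via DTT (250 uM final) oxidation coupled to Amplex Red (25 uM)/HRP (250 mU/mL) in HBSS. 15 min preincubation plus 30 min after DTT, room temperature. Ex/Em 525/598 nm; 4-parameter Hill fit against DMSO and 10 uM DA3003.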

The next experiment relates to KB-3-1. The experiment can be described thus: Cytotoxic Profiling of Annotated Libraries Using Quantitative High-Throughput Screening (AID 1296008). For max response: % is set by controls: 0 for no effect and ±100 for the full control effect. Note: nearly all actives have a fitted effect of over 60% in size. Note: potency is the fitted concentration of half-maximal effect. The note with it: Five cell lines viability, CellTiter-Glo ATP luminescence, 48-72 h; max response: hits give low values. In short, it runs like this: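 Compounds were pin-transferred onto cells and incubated 48 or 72 hr at 37 degree Celsius, 95% humidity. CellTiter-Glo was added, plates sat 10 min at room temperature, then ATP-coupled luminescence was imaged as the viability read-out.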
(In general: In ATP-based viability assays light output follows the ATP content of the culture.)

Another experiment has as its system HACAT. The experiment can be described thus: qHTS assay to identify novel small-molecules to repurpose for Merkel cell carcinoma treatment (AID 1296009). Note: nearly all actives have a fitted effect of over 60% in size. Particulars: MCC and control cell lines, CellTiter-Glo viability, 72 h; at 44.8 µM (top of the series) unless noted. In short, it runs like this: (§1)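 Viability readout: ATP luminescence (CellTiter-Glo) after 72 hr drug exposure at 37 degree celsius. Dose-response format was 8 points for NPC and 11 points for MIPE; data normalized to in-plate controls.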

The next experiment relates to CAOV3. The experiment can be described thus: Primary qHTS to identify gynecologic anti-cancer compounds using libraries of approved drugs and bioactive compounds (AID 1345084). Note: nearly all actives have a fitted effect of over 55% in size. Note: potency is the fitted concentration of half-maximal effect. Particulars: Gynecologic cancer cell panel viability, ATPlite luminescence, 48 h; series mostly up to 57.5 µM. In short, it runs like this: (§2)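 ATP-based viability (ATPlite), 1,000 cells/well, 16 h pre-incubation, 48 h compound at 37 C, 5% CO2, 15 min RT before read.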

The subject of the next experiment is HeLa. The experiment is described as above. Particulars: Gynecologic cancer cell panel viability, ATPlite luminescence, 48 h; series mostly up to 57.5 µM. The essentials: as §2
The target of experiment [7] is Cytochrome P450 2C9 (Homo sapiens) (UniProt P11712). The experiment can be described thus: Cytochrome P450 family 2 subfamily C member 9 (CYP2C9) small molecule antagonists: luciferase biochemical (cell-free) qHTS assay (AID 1645842; active = well fitted curve in the direction sought with a large enough effect in the repeat runs; an effect the other way counts as inactive or inconclusive; note: nearly all actives have a fitted effect of over 55% in size; note: potency is the fitted concentration of half-maximal effect). In short, it runs like this:
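P450-Glo CYP2C9 system: proluciferin substrate with enzyme in mix containing 0.4% BSA, 10 min at room temperature, then NADPH regeneration solution added and incubated 1 h at 37C. Detection reagent stopped reaction; luminescence read after 20 min as RLU.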

The subject of another experiment is SKOV3. Kind of experiment: Primary qHTS to identify gynecologic anti-cancer compounds using libraries of approved drugs and bioactive compounds (AID 1345084). Note: nearly all actives have a fitted effect of over 55% in size. Note: potency is the fitted concentration of half-maximal effect. The note with it: Gynecologic cancer cell panel viability, ATPlite luminescence, 48 h; series mostly up to 57.5 µM. In short, it runs like this:
as §2

The nature of experiment [8]: P-glycoprotein substrates identified in KB-3-1 adenocarcinoma cell line, qHTS therapeutic library screen (AID 1346986). Note: nearly all actives have a fitted effect of over 60% in size. In short, it runs like this: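 72 h cell-killing screen, 500 cells/well, CellTiter-Glo luminescence. Paired lines KB-3-1/KB-8-5-11; P-gp dependence checked by tariquidar co-treatment and HEK-293 MDR-19 versus empty-vector cells.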
The subject of a further experiment is CRL-7250. Kind of experiment: qHTS assay to identify novel small-molecules to repurpose for Merkel cell carcinoma treatment (AID 1296009). Note: nearly all actives have a fitted effect of over 60% in size. The note with it: MCC and control cell lines, CellTiter-Glo viability, 72 h; series mostly up to 92 µM. In short, it runs like this:
as §1

Sequence of Cytochrome P450 2D6 (Homo sapiens) (P10635 whole entry, looked up): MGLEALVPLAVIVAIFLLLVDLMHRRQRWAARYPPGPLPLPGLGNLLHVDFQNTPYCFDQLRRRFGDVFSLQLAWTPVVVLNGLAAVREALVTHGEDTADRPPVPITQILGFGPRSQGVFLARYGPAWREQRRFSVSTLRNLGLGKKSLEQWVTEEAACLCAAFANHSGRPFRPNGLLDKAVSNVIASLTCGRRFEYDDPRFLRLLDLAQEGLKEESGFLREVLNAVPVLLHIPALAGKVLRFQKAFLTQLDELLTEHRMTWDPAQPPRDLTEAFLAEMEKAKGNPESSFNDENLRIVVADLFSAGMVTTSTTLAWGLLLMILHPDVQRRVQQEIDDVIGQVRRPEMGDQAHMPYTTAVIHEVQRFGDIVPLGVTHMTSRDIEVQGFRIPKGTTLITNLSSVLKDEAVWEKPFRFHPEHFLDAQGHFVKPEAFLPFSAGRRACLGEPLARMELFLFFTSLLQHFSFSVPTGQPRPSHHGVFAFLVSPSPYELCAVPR
Sequence of Cytochrome P450 2C9 (Homo sapiens) (P11712 whole entry, looked up): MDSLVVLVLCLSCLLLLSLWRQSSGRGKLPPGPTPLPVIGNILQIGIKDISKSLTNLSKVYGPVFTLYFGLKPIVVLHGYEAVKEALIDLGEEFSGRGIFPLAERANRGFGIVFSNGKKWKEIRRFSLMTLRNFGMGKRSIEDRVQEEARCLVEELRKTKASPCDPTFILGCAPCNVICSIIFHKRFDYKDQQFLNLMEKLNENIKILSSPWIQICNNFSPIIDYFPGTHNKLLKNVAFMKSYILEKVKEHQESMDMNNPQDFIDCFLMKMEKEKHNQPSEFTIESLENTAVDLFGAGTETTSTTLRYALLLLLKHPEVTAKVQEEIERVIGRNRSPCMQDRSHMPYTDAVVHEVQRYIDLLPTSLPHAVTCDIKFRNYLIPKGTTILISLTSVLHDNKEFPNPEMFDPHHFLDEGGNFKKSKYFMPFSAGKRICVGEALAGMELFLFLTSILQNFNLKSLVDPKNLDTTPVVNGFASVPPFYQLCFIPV

On to `Cc1c(N2C(=O)[C@@H]3[C@H](O)CCN3C2=O)ccc(C#N)c1Cl`, for which the Potency result in experiment [1], in experiment [2], in experiment [3], in experiment [4], in [5] and in experiment [6] was “inactive” in each case. For the same compound, the Potency entry in the experiment on CAOV3 and with HeLa was “inactive” in each case. Also, the max response with KB-3-1 is -9.81%. In addition, the compound was classed as inactive in the experiment on HACAT.

On to `CC1(C)C(=O)N(c2ccc(C#N)c(C(F)(F)F)c2)C(=O)N1CCCCO`, for which the Potency result (in experiment [2]; in [3]; in experiment [4]; in [5]; in experiment [6]; in the experiment with CAOV3) was “inactive” each time. Also, the Potency entry in the experiment with HeLa and in the experiment with SKOV3 was “inactive” each time. Besides, the Potency in experiment [7] was 10700 nM (active). In addition, the max response with KB-3-1 is -3.73%.

Consider `CO[C@@H]1[C@H](O)[C@@H](O[C@@H]2C[C@H]3CC[C@@H]4C(CC[C@]5(C)[C@@H](C6=CC(=O)OC6)CC[C@]45O)[C@@]3(C)[C@H](O)C2)O[C@H](C)[C@@H]1O` (stereo not given in full), for which the Potency was 159 nM (active) in experiment [4]; 448 nM (active) in the experiment on KB-3-1; 631 nM (active) with CAOV3; 199 nM (active) with HeLa; 251 nM (active) with SKOV3. Besides, the Potency entry in experiment [5] is “inactive”.

Consider `C#CCO[C@H]1CN2CCC1CC2`, for which the Potency entry (in [4]; in [5]; in experiment [6]; in the experiment on CAOV3; with HeLa; in the experiment on SKOV3) was “inactive” each time. For the same compound, the max response in the experiment on KB-3-1 is 2.91%.

As to `Cc1c(Cl)c(OCC(=O)N2CCN(C)CC2)nc2sc(C(=O)NC3CC3)c(N)c12`, the Potency result (in [8]; in [1]; in experiment [3]; in experiment [5]; in experiment [6]; with CAOV3) was “inactive” each time. Besides, the Potency result in the experiment on HeLa and in the experiment with SKOV3 was “inactive” in each case. Also, the result in the experiment on KB-3-1 was inactive.

Consider `C=CCN1CC[C@]23c4c5ccc(O)c4O[C@H]2[C@@H](O)CC[C@@]3(O)[C@H]1C5`, for which the Potency entry (in experiment [2]; in experiment [4]; in experiment [6]; with CAOV3; in the experiment with HeLa; with SKOV3) was “inactive” in each case. Besides, the max response in the experiment on KB-3-1 is 3.34%.

Consider `C/C=C(/C)C1C=CC2CC(C)CC(C)C2C1/C(O)=C1\C(=O)NC(CC(C)(O)C(=O)O)C1=O` (stereo not given), for which the Potency entry (in experiment [1]; in [4]; with CRL-7250; with HeLa; in the experiment on SKOV3) was “inactive” in each case. In addition, the max response in the experiment on KB-3-1 was 4.77%.

In the case of `CCC(C)/C=C(C)/C=C/C1=CC2=C(Cl)C(=O)C(C)(OC(C)=O)C(=O)C2=CO1` (stereo not given), the Potency entry (in experiment [1]; in the experiment with CAOV3; in the experiment on HeLa; in the experiment on SKOV3) was “inactive” in each case. Besides, the max response in the experiment with KB-3-1 was -15.5%.

As to `CCC(C)(O)C1(C(=O)O)COC(=O)C1` (stereo not given), the Potency result (in experiment [8]; in [1]; in [6]; in the experiment with CAOV3; with HeLa; in the experiment with SKOV3) was “inactive” in each case. For the same compound, the compound was called inactive in the experiment on KB-3-1. Moreover, the outcome in the experiment with HACAT is “inactive [at 92 µM]”.

Take `CC1CCCC(O)CC(=O)Cc2cc(O)cc(O)c2C(=O)O1` (stereo not given): the Potency entry (in experiment [1]; in experiment [2]; in experiment [4]; in experiment [6]; with CAOV3; in the experiment on SKOV3) was “inactive” each time. The max response in the experiment on KB-3-1 was 8.3%. Further, the outcome with HACAT was inactive.

Take `C[C@@H]1CCC/C=C/[C@H]2C[C@@H](O)C[C@@H]2[C@@H](O)/C=C/C(=O)O1`: the Potency was 164 nM (active) in experiment [1]; 409 nM (active) in experiment [4]; 146 nM (active) in the experiment on KB-3-1; 316 nM (active) with CAOV3; 501 nM (active) with HeLa; 355 nM (active) in the experiment on SKOV3. Besides, the Potency entry in experiment [2], in experiment [5] and in experiment [6] was “inactive” throughout.

As to `CC(=O)O[C@H]1CC[C@H]2[C@@H]3CC[C@H]4CC(=O)C=C(C)[C@]4(C)[C@H]3CC[C@]12C`, the Potency result (in experiment [1]; in experiment [2]; in experiment [5]; in experiment [6]; with CAOV3; with SKOV3) was “inactive” in each case. Besides, the max response in the experiment on KB-3-1 was 7.22%. For the same compound, the compound was classed as inactive in the experiment with HACAT.

With `N#Cc1ccc([C@H]2CCCC[C@H]2O)cc1C(F)(F)F`, the Potency result (in experiment [1]; in experiment [2]; in [6]; in the experiment with CAOV3; in the experiment on HeLa) was “inactive” throughout. In addition, in experiment [7], the Potency was 26800 nM (active). In addition, the max response with KB-3-1 is -5.63%.

Consider `CC1=CC2/C=C(\C)CCCC(O)/C=C/C(=O)OC23C(=O)NC(CC(C)C)C3C1C` (stereo not given), for which the Potency result in experiment [8], in [1], in experiment [2], in [4], in experiment [5] and in experiment [6] was “inactive” in each case. For the same compound, the Potency result in the experiment with CRL-7250, with CAOV3, in the experiment with HeLa and in the experiment with SKOV3 was “inactive” each time. Also, in the experiment on KB-3-1, the compound was classed as inactive.

In the case of `COC(=O)C1=COC(C)C2CN3CCC4(C(=O)Nc5ccccc54)C3CC12` (stereo not given), the Potency result (in experiment [1]; in [2]; in experiment [4]; in experiment [5]; in experiment [6]; in the experiment on CAOV3) was “inactive” throughout. For the same compound, the Potency entry with HeLa and with SKOV3 was “inactive” each time. Moreover, the max response in the experiment with KB-3-1 was -8.2%.

In the case of `COC1C=CC23c4cc5c(cc4COC2(O)CN(C)C3C1)OCO5` (stereo not given), the Potency result in experiment [8], in experiment [1], in [2], in experiment [4], in experiment [5] and in experiment [6] was “inactive” each time. The Potency result in the experiment with CAOV3 was “inactive”. For the same compound, the compound was called inactive with KB-3-1 and in the experiment on HACAT.

Consider `CN1C2CCC1CC(OC(=O)N1Cc3ccccc3NC1=O)C2` (stereo not given), for which the Potency entry in experiment [1], in experiment [2], in [3], in [7], in experiment [4] and in [5] was “inactive” each time. The Potency entry (in experiment [6]; with CRL-7250; in the experiment on CAOV3; with HeLa) was “inactive” throughout. For the same compound, the max response in the experiment on KB-3-1 is -1.51%.
